Only some compounds are listed: those with a hit (about 15% of all), similar ones and a draw of the others.
HCV inhibitor – qHTS Assay for Inhibitors of Hepatitis C Virus (HCV) | Huh7.5.1 HCVcc-Cre infection, luciferase reporter, 44 h | Potency, µM (highest dose often 41.8 µM), for inactives: at the highest dose activity change, negative = inhibition, hits mostly inhibitors | 340,000 tested, 3.4% active; also: potency is read from the fitted curve at half-maximal effect; % is scaled to controls: 0 for no effect and ±100 for the full control effect
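1,000 cells/well; 4 h culture; + compound; + HCVcc-Cre (~0.5 moi); 44 h; luciferase substrate, RT 15 min; read 15 sec.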
Sm TGR inh – qHTS Assay for the Inhibitors of Schistosoma Mansoni Peroxiredoxins; Potency, µM (highest dose often 114 µM), for inactives: at the highest dose activity change, negative = inhibition, most hits filed as inhibitors; purified TGR, DTNB reduction, TNB absorbance 405 nm; AID 485364, 2010; Schistosoma mansoni thioredoxin glutathione reductase (TGR), Q962Y6; 360,000 tested, 3% active; also: potency is read from the fitted curve at half-maximal effect; % is scaled to controls: 0 for no effect and ±100 for the full control effect; nearly all actives have a fitted effect of over 60% in size
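First, TGR (20 nM dispensed) and NADPH were mixed with compound. Second, a 15 min room-temperature incubation followed. Third, further NADPH and then DTNB were added to start the reaction. Finally, TNB absorbance was monitored kinetically.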
SARS PLpro yeast – qHTS of Yeast-based Assay for SARS-CoV PLP | Potency, µM (titrated, usually from 32.9 µM), without a hit: at the highest dose activity, positive = growth rescue, actives largely listed as activators | AID 485353, 2010 | 330,000 tested, 0.19% active | S. cerevisiae expressing SARS-CoV PLpro, growth rescue; calls by dose curve; also: potency is read from the fitted curve at half-maximal effect; 0% is about no effect; nearly all actives have a fitted effect of over 55% in size
Pf growth 48h – Primary qHTS for delayed death inhibitors of the malarial parasite plastid, 48 hour incubation; 310,000 tested, 5.9% active; P. falciparum luciferase growth in erythrocytes, 48 h; Potency, µM (highest dose often 28.7 µM), inactives show at the highest dose activity change, negative = inhibition, actives largely listed as inhibitors; also: potency is read from the fitted curve at half-maximal effect; % is scaled to controls: 0 for no effect and ±100 for the full control effect
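Firefly luciferase activity from engineered P. falciparum reports growth; inhibitors lower the luminescent signal. Cultures contained 2% hematocrit erythrocytes at 0.1% final parasitemia.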
HCMV antiviral – qHTS Assay for inhibitors of the human cytomegalovirus (HCMV) | HFF cells, HCMV-luciferase reporter, 72 h; stronger effect = lower value | activity change, negative = inhibition, % at 57.5 µM | 410,000 tested, 4.5% active; in the data active = activity change below about -60%; inconclusive = no clear call, values can overlap the other calls; inactive = above about -39%; also: % is scaled to controls: 0 for no effect and ±100 for the full control effect
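Luciferase read-out from HCMV-luciferase-infected HFFs (MOI 1 PFU/cell) 72 h post infection at 37C; compounds added after 16 h cell attachment; activity normalized between buffer-only basal and Salinomycin (10uM) inhibitor controls.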
Pf growth 96h – Primary qHTS for delayed death inhibitors of the malarial parasite plastid, 96 hour incubation | P. falciparum luciferase reporter growth, 96 h | Potency, µM (series often up to 28.7 µM), without a hit: top-dose activity change, negative = inhibition, usual class: inhibitors | 320,000 tested, 6.9% active | AID 504834, 2011; also: potency is read from the fitted curve at half-maximal effect; % is scaled to controls: 0 for no effect and ±100 for the full control effect
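Parasite growth measured via integrated firefly luciferase reporter in P. falciparum. Infected erythrocytes at 2% hematocrit, 0.05% parasitemia final were treated 96 hours at 37 C under 5% CO2, and luminescence was read.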
HCV inh confirm – qHTS Assay for Inhibitors of Hepatitis C Virus (HCV): Confirmation Assay for Cherry-picked Compounds. HCVcc-Cre infectious virus cell assay, luciferase, inhibition. Potency, µM (top dose mostly 41.8 µM), inactives show top-dose activity, negative = inhibition, actives largely listed as inhibitors. 640 tested, 78% active. shares compounds with HCV inhibitor; also: potency is read from the fitted curve at half-maximal effect; nearly all actives have a fitted effect of over 80% in size
HCV host tox – qHTS Assay for Inhibitors of Hepatitis C Virus (HCV): Cytotoxicity Counterscreen for Cherry-picked Compounds; shares compounds with HCV inhibitor; HCV host cell line cytotoxicity counterscreen; Potency, µM (series often up to 41.8 µM), inactives show at the highest dose activity change, negative = cytotoxicity, hits mostly inhibitors; 640 tested, 22% active; AID 720576, 2013;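 also: potency is read from the fitted curve at half-maximal effect; 44 h compound exposure; % is scaled to controls: 0 for no effect and ±100 for the full control effect; nearly all actives have a fitted effect of over 55% in size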
* hit, by the source's call; ? = inconclusive; . = no result given; [ ] = remark or other dose. Unless noted, calls follow the shape of the dose curve; as a rule, active = well fitted curve in the direction sought with a large enough effect; inconclusive = small, poorly fitted or top-dose-only effect, or another doubt; inactive = no such curve, though single readings can be large; an effect the other way counts as inactive or inconclusive.

SMILES | HCV inhibitor | Sm TGR inh | SARS PLpro yeast | Pf growth 48h | HCMV antiviral | Pf growth 96h | HCV inh confirm | HCV host tox
CC(=O)c1sc(NC(=O)c2c(-c3ccccc3)c(-c3ccccc3)nn(C)c2=O)nc1C | . | -3.3% | . | . | -17.1 | . | . | .
COC(=O)c1ccc(CC(=O)c2ccc(O)cc2O)o1 | 1.8% | ? | 9.4% | -14.0% | . | ? | . | .
Cc1ccccc1C(C(=O)NC1CCCC1)N(C(=O)CNC(=O)c1ccco1)c1cccnc1 (configuration not stated) | . | 4.5% | 0.4% | 8.6% | . | 134.9%[1.15 µM] | . | .
CCC(Cc1ccccc1)NC(=O)CCc1ccccc1 (configuration not stated) | 11.0% | -27.7% | -5.6% | 1.2% | -31.3 | ? | . | .
COc1ccc(C=NNc2nc3ccccc3s2)cc1 | 8.2% | . | . | . | 15.2 | . | . | .
Cc1cc(Cl)c2oc(C(=O)N3CCN(C(=O)c4ccco4)CC3)c(C)c2c1 | ? | ? | -21.4% | ? | 35.4 | 6.5% | ? | -12.1%
CC1=NN(C(=O)COc2ccccc2)C(O)(c2cccnc2)C1 (configuration not stated) | 9.4% | -17.0% | -0.4% | 2.9% | -26.6 | ? | . | .
Cc1cc(C)c(C(=O)OCCNC(=O)c2cccnc2)cc1C | 8.91µM* | -0.6% | -9.7% | -18.2% | -24.6 | 8.0% | ? | -23.6%
O=S(=O)(NCCOC12CC3CC(CC(C3)C1)C2)c1cccc2nsnc12 | 17.2% | 7.6% | -3.1% | -25.7% | -20.9 | -28.8% | . | .
CCCCNC(=O)CSc1nc2cc3c(cc2c(=O)n1Cc1ccco1)OCO3 | ? | -15.4% | -0.1% | -11.3% | -60.5* | -2.7% | 14.1µM* | -2.6%
COC(=O)C1=C(c2ccc3ccccc3c2)C[C@@H]2CC[C@H]1N2C(=O)N1CCCCC1 | 7.94µM* | 32.8% | -12.6% | ? | -39.3 | ? | 11.2µM* | 11.2µM*
Cc1cc(C)nc(NCC(O)CNc2ccccc2Cl)n1 (configuration not stated) | ? | -3.2% | 4.6% | 0.0% | -29.6 | 24.4% | 28µM* | 12.3%
COc1ccc(/C(N)=N/OC(=O)/C=C/c2ccccc2)cc1 | 6.1% | 8.5% | -9.6% | ? | -1.9 | -27.8% | . | .
CC(Nc1cc(N2CCNCC2)ccc1[N+](=O)[O-])c1ccccc1 (configuration not stated) | 3.55µM* | 1.2% | -4.1% | -24.8% | -17.9 | 34.6% | ? | 55.3%
Cc1ccc(S(=O)(=O)N(C)C)cc1NC(=O)COC(=O)c1sc2cc(Cl)ccc2c1Cl | 11.7% | ? | -1.0% | 11.7% | -3.6 | 62.3% | . | .
COCCn1c(=O)[nH]c2cc(C(=O)N3CCN(c4ccc(Cl)cc4)CC3)ccc2c1=O | 8.91µM* | 3.1% | 1.5% | -26.9% | -23.4 | 26.1% | 7.05µM* | ?
CSc1ccccc1NC(=O)Cc1ccccc1[N+](=O)[O-] | -0.1% | 8.3% | -0.2% | 0.0% | -6.5 | 232.6% | . | .
CCc1nc2ccc(C)cc2c(C(=O)NC2CCCCC2C)c1C (configuration not stated) | -10.5% | 7.7% | 1.3% | -14.3% | 16.9 | ? | . | .
CCC(C)(C(=O)NC1CCCCC1)N(CC1CCCO1)C(=O)Cc1cccs1 (configuration not stated) | 9.8% | 14.6% | -4.0% | -5.9% | 0.0 | ? | . | .
CC(=O)N/C(=N/c1nc(C)cc(C)n1)Nc1cc(C)cc(C)c1 | 14.9% | 4.7% | 3.7% | . | -18.9 | ? | . | .
Cc1ccc2c(c1)-c1cc(C)ccc1C2=O | ? | . | . | . | 9.4 | . | 22.3µM* | 10.0%
O=C(NCc1ccccc1)C(c1ccc(-c2ccccc2)cc1)N1CCN(CCN2CCOCC2)CC1 (configuration not stated) | . | . | . | . | -2.8 | . | . | .
COc1ccc(NC(=O)N2CCCCCC2)cc1 | 15.0% | 12.6% | -2.5% | 41.0% | 40.0 | ? | . | .
COC(=O)C1=C(c2ccc(-c3ccccc3)c(F)c2)C[C@@H]2CC[C@H]1N2C(=O)N1CCOCC1 | 3.55µM* | -4.1% | -8.3% | ? | -29.8 | ? | 7.91µM* | 7.05µM*
Cc1ccc2c(c1)c1c(n2CC(O)CNC2CCCCC2)CCCC1 (configuration not stated) | 4.47µM* | 2.8% | -0.4% | 2.94µM* | -104.5* | 26.0% | 12.5µM* | -96.6%
SMILES | HCV inhibitor | Sm TGR inh | SARS PLpro yeast | Pf growth 48h | HCMV antiviral | Pf growth 96h | HCV inh confirm | HCV host tox
CCOC(=O)c1c(-c2ccc(F)cc2)csc1NC(=O)CCN1C(=O)c2ccccc2C1=O | 9.7% | -0.4% | -4.3% | -5.1% | 13.2 | ? | . | .
Cc1ccc(S(=O)(=O)NCc2ccncc2)cc1 | 2.82µM* | -0.6% | 0.8% | . | ? | 3.9% | 2.23µM* | 8.87µM*
Cc1cc(C)cc(-n2c(C)c3c(C)nnc(C)c3c2C)c1 | 2.24µM* | 3.0% | -16.9% | ? | -32.0 | ? | 11.2µM* | -14.1%
CC1(C)CC(=O)N(CC(=O)NCc2ccccc2)c2ccccc2S1(=O)=O | 6.8% | -9.6% | 1.5% | 12.8% | 10.9 | 51.3% | . | .
CCOc1ccc(S(=O)(=O)NCc2ccncc2)cc1 | ? | -3.1% | -12.5% | . | -95.9* | -11.9% | 0.281µM* | 0.25µM*
O=C(NN=Cc1ccco1)C(=O)Nc1cccc(C(F)(F)F)c1 | . | . | . | . | -6.4 | . | . | .
Cc1sc2ncn(CC(=O)N3CCN(c4ccccc4F)CC3)c(=O)c2c1S(=O)(=O)N1CCC(C)CC1 | . | 3.5% | . | . | 5.8 | . | . | .
CC(C)(C)C1CCc2c(sc3ncn(N)c(=N)c23)C1 (configuration not stated) | ? | 9.4% | -2.6% | 5.1% | ? | -29.4% | 6.28µM* | ?
CCCCN=C1CC(C)(C)CC(=O)/C1=C(/O)CCC | ? | 2.1% | -0.7% | ? | 29.6 | ? | . | .

Screening data as filed in PubChem BioAssay.
